Measurements taken from PubChem BioAssay.
For part of these data: Results with a measured potency or affinity are listed apart. Calls of active or inactive are those of the source. Unless noted, cut-off not given; nearly all actives show IC50 up to about 0.98 µM.

System: not listed separately
Experiment: inhibition of 3D7 malaria parasite growth – strain 3D7 (AID 2306; call rule not given here;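 further: 0% = DMSO wells and 100% = chloroquine plus artemisinin control wells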)
Settings: P. falciparum 3D7 erythrocytic growth, LDH absorbance, 72 h; at 2 µM; active compounds read high

Growth inhibition, active:
C=CC[C@H](NC(=O)c1ccc(NS(=O)(=O)c2ccc3nc(N)[nH]c(=O)c3c2)cc1)C(=O)OCCCC 97%
O=C(Nc1cccc(CN2CCN(C(=O)c3cccc(Cl)c3)CC2)c1)c1ccco1 96%
CC(=O)N[C@H](C(=O)Nc1ccc(-c2ccc(-c3nc4ccc(C(F)(F)F)cc4[nH]3)cc2)cc1)C(C)C 88%
O=C(Cc1ccc(NC(=O)c2ccc(O)c(-c3ccc(Cl)c(Cl)c3)c2)cc1)NCCN1CCOCC1 94%
O=C(NCCCCN1CCC(c2ccc3c(c2O)CCCC3)CC1)c1ccc(-c2ccc(Cl)cc2)cc1 98%
O=C(Nc1ccc(-c2cccc(-c3nc4ccccc4[nH]3)c2)cc1)N[C@@H]1C[C@H]1c1ccccc1 84%
CCN(CC)CCCC(C)Nc1c2ccccc2nc2c1ccc1ccccc12 (centres undefined) 96%
NC1CCN(Cc2ccc(-c3ccc(-c4nc5ccc(F)cc5[nH]4)s3)cc2)C1 (centres undefined) 100%
Fc1cccc(C=NNc2ccnc3cc(Cl)ccc23)c1 99%
Nc1cc(-c2ccc3c(N)nccc3c2)ccc1Cl 91%
O=[N+]([O-])c1ccc(Oc2ccccc2CNCC2CCN(CC3CCCCC3)CC2)cc1 89%
CCN(CCCN1CCCCC1)c1cc(C)nc(Nc2ccc(C)c(C)c2)n1 101%
CC(C)(C)c1ccc(CN2CCC(CNC(=O)c3cc(-c4ccccc4)nc4ccccc34)CC2)cc1 89%
CCCCCCCCNCC(O)c1cc(-c2ccc(Cl)cc2)nc2cc(C)ccc12 (centres undefined) 99%

Target: Calcium-dependent protein kinase 1 (Plasmodium falciparum (isolate 3D7)) (UniProt P62344)
Experiment: PfCDPK1 kinase inhibitors, biochemical, TCAMS library (AID 1159585);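 further: inhibitors leave more ATP so luminescence rises with inhibition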
Settings: recombinant PfCDPK1, Kinase-Glo ATP depletion luminescence

Sequence of Calcium-dependent protein kinase 1 (Plasmodium falciparum (isolate 3D7)) (P62344 whole entry, looked up): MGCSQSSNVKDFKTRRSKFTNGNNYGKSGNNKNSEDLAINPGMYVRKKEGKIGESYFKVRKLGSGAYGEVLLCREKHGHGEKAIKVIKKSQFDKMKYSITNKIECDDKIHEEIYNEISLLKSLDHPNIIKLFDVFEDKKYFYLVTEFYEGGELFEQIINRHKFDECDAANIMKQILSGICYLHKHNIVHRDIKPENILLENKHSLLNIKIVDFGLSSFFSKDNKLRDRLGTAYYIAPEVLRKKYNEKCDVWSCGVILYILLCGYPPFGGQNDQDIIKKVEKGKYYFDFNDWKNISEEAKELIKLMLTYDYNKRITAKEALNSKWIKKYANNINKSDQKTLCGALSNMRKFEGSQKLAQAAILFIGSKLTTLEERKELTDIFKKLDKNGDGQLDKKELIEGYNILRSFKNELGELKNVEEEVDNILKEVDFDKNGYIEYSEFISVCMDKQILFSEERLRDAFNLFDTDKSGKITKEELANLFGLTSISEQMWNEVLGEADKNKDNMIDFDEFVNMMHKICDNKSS

outcome, inactive:
CCN(CC)CCCNc1ncc2c(-c3ccc(NC(=O)Nc4cc(C(F)(F)F)ccc4F)cc3)nn(C)c2n1
CC(C)Cc1cn(-c2nc(C(=N)N)cs2)c2cc(Cl)ccc12
Oc1ccc2[nH]c(-c3cccs3)nc2c1CN1CCC(N2CCCC2)CC1
COc1ccc(N2CCN(c3nc(N)c4cc(OC)c(OC)cc4n3)CC2C)cc1 (centres undefined)
Oc1c(Cl)cc(-c2ccccc2)cc1CNC1CCCCC1
O=C(Nc1ccc(F)cc1)N1CCCN(c2ccnc3cc(Cl)ccc23)CC1
Nc1cccc(CNCc2ccc(-c3cccc(-c4nc5ccccc5[nH]4)c3)cc2)c1
Cc1nc(Nc2ccc(F)cc2)nc(N2CCc3ccccc3C2C)c1CO (centres undefined)
CNCCNC(=O)C1Cc2c([nH]c3c(C)cccc23)C(c2ccc(Cl)c(Cl)c2)N1 (centres undefined)
CCCc1cc(NCc2ccncc2)nc(Nc2ccc(F)cc2)n1
CCCCCn1c(Sc2ccc(C#N)c([N+](=O)[O-])c2)nnc1-c1cc(OC)cc(OC)c1
COc1cc(OC)c(NC(=O)COc2ccc(C)cc2)cc1Cl
c1ccc(-c2cc(NCCCCCCCCNc3cc(-c4ccccc4)nc4ccccc34)c3ccccc3n2)cc1
Cn1nccc1C(=O)NCCNCc1ccc(-c2cccc(-c3nc4ccc(F)cc4[nH]3)c2)cc1
COc1cc(C=NNc2nc(Nc3ccccc3)nc(Nc3ccccc3)n2)ccc1OCc1ccccc1[N+](=O)[O-]
O=C(/C=C/c1ccc(Cl)c(Cl)c1)NCCCCCN1CCC(c2cn[nH]c2-c2ccccc2)CC1
CCOc1cc(C)ccc1C1CCN(CCCCNC(=O)c2ccc(-c3ccc(Cl)cn3)cc2)CC1
NC(=O)c1cccc(C(=O)Nc2ccc(-c3cccc(-c4nc5ccc(C(F)(F)F)cc5[nH]4)c3)cc2)c1
COc1ccccc1CCNC(=O)c1cnc(N2CCN(c3ccncc3)CC2)c(Cl)c1
Cc1ccc(-n2c(Sc3ncnc4sccc34)nnc2N2CCCC2)cc1
Cc1cc(N2CCCCC2)nc2ccc(NC(=O)c3cncc(Br)c3)cc12
Cn1nc(-c2cccc(CNCCc3cccs3)c2)c2cnc(NC3CCCC3)nc21
COc1ccc2nccc([C@@H](O)CN3CCC(NCc4ccc5cccc(O)c5n4)CC3)c2c1
CCCNCc1ccc(-c2ccc(CN(CCOC)C(=O)c3nn(-c4ccccc4)nc3C)cc2)nc1
CC(CN(C)C)C(=O)Nc1cccc(-c2ccc(-c3nc4ccc(C(F)(F)F)cc4[nH]3)cc2)c1 (centres undefined)
Cc1ccc(C)c(Sc2ccc(NC(=O)CN3CCN(C(=O)c4ccco4)CC3)cc2)c1
C=CC[C@H](NC(=O)c1ccc(NS(=O)(=O)c2ccc3nc(N)[nH]c(=O)c3c2)cc1)C(=O)OCCCC
O=C(Nc1cccc(CN2CCN(C(=O)c3cccc(Cl)c3)CC2)c1)c1ccco1
CC(=O)N[C@H](C(=O)Nc1ccc(-c2ccc(-c3nc4ccc(C(F)(F)F)cc4[nH]3)cc2)cc1)C(C)C
O=C(Cc1ccc(NC(=O)c2ccc(O)c(-c3ccc(Cl)c(Cl)c3)c2)cc1)NCCN1CCOCC1
O=C(NCCCCN1CCC(c2ccc3c(c2O)CCCC3)CC1)c1ccc(-c2ccc(Cl)cc2)cc1
O=C(Nc1ccc(-c2cccc(-c3nc4ccccc4[nH]3)c2)cc1)N[C@@H]1C[C@H]1c1ccccc1
CCN(CC)CCCC(C)Nc1c2ccccc2nc2c1ccc1ccccc12 (centres undefined)
NC1CCN(Cc2ccc(-c3ccc(-c4nc5ccc(F)cc5[nH]4)s3)cc2)C1 (centres undefined)
Fc1cccc(C=NNc2ccnc3cc(Cl)ccc23)c1
Nc1cc(-c2ccc3c(N)nccc3c2)ccc1Cl
O=[N+]([O-])c1ccc(Oc2ccccc2CNCC2CCN(CC3CCCCC3)CC2)cc1
CCN(CCCN1CCCCC1)c1cc(C)nc(Nc2ccc(C)c(C)c2)n1
CC(C)(C)c1ccc(CN2CCC(CNC(=O)c3cc(-c4ccccc4)nc4ccccc34)CC2)cc1
CCCCCCCCNCC(O)c1cc(-c2ccc(Cl)cc2)nc2cc(C)ccc12 (centres undefined)
